# High-throughput results from PubChem.
# Shown are actives, neighbours in structure and some others; about 1.5% of the full set was active somewhere.
# Bcl-xL primary: Bcl-xL (human) inhibition | GST-Bcl-xL / FITC-Bim BH3 peptide fluorescence polarization | 0.7% of 320,000 active | Q07817 | inhibition, % at 10.9 µM;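 active means inhibition above the mean of all tested compounds plus 3 SD, cutoff set per campaign, cut at about 30% in these data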;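 further: 0% = DMSO wells and 100% = unlabeled Bim-BH3 peptide competitor; inhibitors lower millipolarization by displacing the labeled peptide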
# Target sequence (Q07817 whole entry, looked up): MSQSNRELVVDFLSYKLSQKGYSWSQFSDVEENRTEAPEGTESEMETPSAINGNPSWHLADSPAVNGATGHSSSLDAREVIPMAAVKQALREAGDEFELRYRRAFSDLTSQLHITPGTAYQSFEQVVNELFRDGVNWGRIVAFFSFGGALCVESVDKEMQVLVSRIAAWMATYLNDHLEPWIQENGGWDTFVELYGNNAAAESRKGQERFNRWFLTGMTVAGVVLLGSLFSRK
# EBV gp42 inh: inhibitors of Epstein-Barr virus glycoprotein 42; Fluorescence polarization binding assay, mP read-out; inhibition, % (tested at 21.74 µM); 0.42% of 220,000 active; AID 1085; in the data active means inhibition above about 50%
# Target sequence (Q1HVG2 whole entry, looked up): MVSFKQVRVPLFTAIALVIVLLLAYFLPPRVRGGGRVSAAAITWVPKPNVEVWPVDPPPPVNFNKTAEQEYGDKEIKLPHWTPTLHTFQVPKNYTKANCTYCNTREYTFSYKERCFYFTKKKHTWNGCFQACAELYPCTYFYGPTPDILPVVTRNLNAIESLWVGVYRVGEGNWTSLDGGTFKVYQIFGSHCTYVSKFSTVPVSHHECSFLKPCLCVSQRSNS
# MCL1 BIM primary: disrupts human MCL1 binding to BIM-BH3 peptide; GST-MCL1 / FITC-Bim-BH3 fluorescence polarization; inhibition, % at 10.9 µM; 0.68% of 320,000 active;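 active means inhibition above the mean inhibition of all tested compounds plus 3 SD, set per campaign, cut at about 40% in these data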;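 further: 0% = DMSO wells and 100% = unlabeled Bim-BH3 peptide control; higher means more loss of mP so more displacement of Bim peptide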
# MEX-5 binding: C. elegans MEX-5 TCR-2 RNA binding activity | MEX-5/FITC-TCR2 RNA binding, fluorescence polarization; stronger effect = lower value | 0.38% of 300,000 active | activity score (negative = inhibition of binding), % at 10 µM | Q9XUB2 | AID 1832;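 active means inhibition past about -25% in most replicates, and total fluorescence under double the plate's negative control median, limit read from the data; inconclusive means replicates evenly split on the limit, or fluorescence at least double controls; inactive means too little inhibition in most replicates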;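 further: 0% = DMSO and -100% = 5 µM competing unlabeled TCR2 RNA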
# eLon inh: inhibitors of E. coli Lon protease. AID 602123. P0A9M0. 0.42% of 360,000 active. inhibition, % at 7.94 µM. purified E. coli Lon protease, fluorescence polarization; in the data active means inhibition above about 13%, passing the limit was not always enough;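 further: 0% = enzyme with probe and DMSO and 100% = no enzyme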
# GLD-1 RNA inh: GLD-1-TGE RNA interaction inhibition (C. elegans); purified GLD-1 + fluorescein TGE RNA, fluorescence polarization; inhibition, % at 5.96 µM; 0.44% of 320,000 active; AID 2280;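 active means percent inhibition above a per-plate cutoff, the plate mean of test compounds plus 3 SD, cut at about 30% in these data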;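 further: 0% = DMSO wells with GLD-1 and probe and 100% = wells lacking GLD-1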
# The depositor's hits bear a star; i = inactive; ? = inconclusive; . = no result given; ! = a repeat was not active.
SMILES,Bcl-xL primary,EBV gp42 inh,MCL1 BIM primary,MEX-5 binding,eLon inh,GLD-1 RNA inh
CCOC(=O)c1c(/N=C/C2C(=O)NC(=S)NC2=O)sc2c1CCC2,-92,-96,-85,-31*,-282,-192
NS(=O)(=O)c1ccc(-c2ccc(C=C3C(=O)NC(=O)NC3=O)o2)cc1,5,.,-5,-2,-14,-3
COc1ccc(OC)c(N=Cc2c(O)n(Cc3ccccc3)c(=S)[nH]c2=O)c1,-5,19,-11,-47*,-23,-5
O=[N+]([O-])c1cc(-c2ccc([As](=O)(O)O)cc2)ccc1[As](=O)(O)O,.,1,.,-46*,.,.
CN1C(=O)NC(=O)/C(=C\c2ccc([N+](=O)[O-])o2)C1=O,39*,-4,39,-61*,-9,23
CN1C(=O)C(=Cc2sc(=O)n(-c3ccccc3)c2N2CCCCC2)C(=O)N(C)C1=O,.,-202,.,-46*,-179,.
O=c1[nH]c(=O)n(-c2ccccc2F)c(O)c1/C=C1\C=Nc2ccccc21,-23,.,-47,5,-130,-25
CCOc1ccc(NC(=O)N2C[C@H]3C[C@@H](C2)c2cccc(=O)n2C3)cc1,-2,.,-3,2,-4,1
CC(C(=O)Nc1ccc(Br)cc1C(=O)c1ccccc1)N1CCCCC1 (stereo unspecified),7,-1,5,1,24*,2
O=C1NC(=O)C2=Cc3ccc(O)cc3OC2(O)N1 (stereo unspecified),.,90*,.,.,.,.
COc1cccc(C2(O)CCN(CC(=O)Nc3nc(C)cs3)CC2)c1,9,-5,8,-51*,-2,-7
CC/C(=C\C=C\[C@@H]1C=C[C@@H]2CCC[C@H]2[C@@H]1C(=O)c1ccc[nH]1)[C@@H]1O[C@@H]([C@@H](C)C(=O)O)CC[C@@H]1C,34*,-1,32,?,.,14
CCOC(=O)c1c(-n2c(C)cc(C=C3C(=O)NC(=O)NC3=O)c2C)sc2c1CCCC2,-2,-138,-5,-45*,-10,2
Cc1ccc(N2C(=O)NC(=O)/C(=C\c3cn(CC(=O)O)c4ccccc34)C2=O)cc1,4,.,-12,?,-42,-18
O=C(Cc1ccccc1)OCc1ccccc1,10,.,2,.,-6,6
COc1ccc(OC)c(N2C(=O)NC(=O)/C(=C\c3ccc([N+](=O)[O-])s3)C2=O)c1,22,-9,32,-40*,-4,0
Cc1ccc(S(=O)(=O)CC(=O)c2cc(C)c(OC(=O)N(C)C)c(C)c2)cc1,9,2,3,1,-3,6
COCCNC(=O)Cn1cc(C=C2C(=O)NC(=O)NC2=O)c2ccccc21,0,.,-13,?,-44,-14
COc1ccc(NC2(C#N)CCCCC2)cc1,4,-3,-2,-1,-3,1
CCCN1CCc2cc(O)cc3c2[C@H]1Cc1ccc(O)c(O)c1-3,32*,.,37,-82*,-3,1
CCOP(=O)(OCC)C(O)c1ccc(OC)c(OC)c1 (stereo unspecified),34*,5,49*,1,-2,22
c1ccc2c(c1)[nH]c1cnccc12,2,-5,1,1,-3,2
Cc1ccc(-n2c(O)c(C=NCc3ccccn3)c(=O)[nH]c2=S)cc1,2,-2,5,2,-1,-2
CCOc1ccc(C(=O)OC2CC3CCC(C2)N3C)cc1 (stereo unspecified),-2,-6,5,2,-8,1
CN1C(=O)C(C2(C#N)CCCCC2)C(=O)N(C)C1=O,-2,-20,-2,-1,1,3
SMILES,Bcl-xL primary,EBV gp42 inh,MCL1 BIM primary,MEX-5 binding,eLon inh,GLD-1 RNA inh
CN(c1ccc(O)cc1)c1ccc([N+](=O)[O-])c2nonc12,.,.,.,.,-10,.
COCCNC(=O)c1c(N)n(Cc2ccco2)c2nc3ccccc3nc12,13,-4,17,-1,-18,8
O=[N+]([O-])c1cc([As](=O)(O)c2ccc(O)c([N+](=O)[O-])c2)ccc1O,3,-13,4,2,0,-3
O=c1[nH]c(=S)n(-c2ccccc2F)c(O)c1C=Nc1ccc(N2CCOCC2)cc1,-29,31,-50,-6,-18,-6
CC(C)(C)OC(=O)c1c(N)n(Cc2ccco2)c2nc3ccccc3nc12,53*,-10,41*,-8,-14,48*
O=C1NC(=O)N(c2ccccc2)C(=O)/C1=C\c1ccc([N+](=O)[O-])o1,36*,-12,42*,-2,.,12
Cc1nc2ccccc2c(=O)n1-c1ccncc1,5,-19,9,-3,-11,4
CN1C(=O)C(Cc2c[nH]c3ccccc23)C(=O)N(C)C1=O,.,104*,.,.,.,.
Cn1c(O)c(/C=C/C=Nc2ccccc2)c(=O)n(C)c1=S,55*,-10,-25,-1,i,-61
CCCOc1ccc(C(C)=O)cc1Cc1c(O)[nH]c(=S)[nH]c1=O,-2,.,11,-4,-23,3
Cc1cccc(N2C(=O)NC(=O)/C(=C\c3cc(C)n(-c4sc5c(c4C#N)CCCC5)c3C)C2=O)c1C,-3,-37,-12,1,-30,-16
O=[N+]([O-])c1ccc(N2CCOCC2)c2cccnc12,8,-11,3,2,-2,2
CN(C)[C@@H]1C(=O)C(C(N)=O)=C(O)[C@@]2(O)C(=O)C3=C(O)c4c(O)cccc4[C@@](C)(O)[C@H]3C[C@@H]12,43*,.,90*,-59*,.,14
O=c1[nH]c(=O)n(CC2CCCO2)c(O)c1/C=C1\C=Nc2ccccc21 (stereo unspecified),-14,-21,-23,-36*!,-70,-18
O=C1NC(=O)C(=Cc2cc3c(cc2[N+](=O)[O-])OCO3)C(=O)N1,32*,-19,19,-12,4,13
CN(C)c1ccc(N=Cc2c(O)n(CCC3=CCCCC3)c(=O)[nH]c2=O)cc1,7,-85,7,-63*,-12,-2
O=C(N/N=C/c1c(O)n(C2CCCCC2)c(=S)[nH]c1=O)c1ccccc1,0,.,10,-5,-2,-5
CC(NC(=O)Cc1cccc2ccccc12)C(=O)N1CCC(=O)CC1 (stereo unspecified),12,-10,10,-1,-8,7
OC1(c2cccnc2)CC2CCC(C1)N2Cc1nnnn1Cc1ccccc1 (stereo unspecified),1,-17,-5,2,-6,1
Cc1cc(C=C2C(=O)NC(=S)NC2=O)c(C)n1-c1ccc2c(c1)OCO2,0,61*,-10,-12,-20,-12
CCN(CC)C(=O)c1ccc2c(c1)C1C=CCC1C(C(=O)O)N2 (stereo unspecified),.,.,.,-56*,11,.
